71 compounds from the antibiotic and cytotoxicity screens of Wong et al. (2023) can be followed below.

Molecules are shown by their SMILES. Hit rate of the full screen: of about 39,000 compounds, about 3,300 (8.5%) were called active. This is one part of a sample in which actives are shown more often than they occur.

In the assay the test system is HepG2. As to the kind of experiment: cytotoxicity call (relative viability < 0.9). To be noted: 10 µM.
Consider `CC(=O)N[C@H]1C/C=C/C[C@@H](CC(=O)NCc2ccc(Cl)cc2)C(=O)NC[C@@H](c2ccccc2)OC1=O`, for which the cytotoxicity call is “inactive”. To `COc1ccc(NC(=O)N2C[C@@H](O)COC[C@H]3O[C@@H](CC(=O)NCc4ccccc4OC)CC[C@@H]32)cc1` belongs “inactive”; to `O=C(/C=C/c1ccc(O)c(O)c1)O[C@H]([C@H](OC(=O)/C=C/c1ccc(O)c(O)c1)[C@H](OC(=O)/C=C/c1ccc(O)c(O)c1)C(=O)O)[C@@H](OC(=O)/C=C/c1ccc(O)c(O)c1)C(=O)O`, “inactive”. Regarding `C[C@H](CO)N1C[C@H](C)[C@@H](CN(C)Cc2ccc(C(F)(F)F)cc2)Oc2ccc(NC(=O)Cc3cn(C)c4ccccc34)cc2CC1=O`, the cytotoxicity call is “inactive”. To `O=C(C[C@H]1CC[C@@H]2[C@H](COC[C@H](O)CN2S(=O)(=O)c2ccc(Cl)cc2)O1)N[C@@H]1CCN(Cc2ccccc2)C1` belongs “inactive”.

With `C=CCC[C@H](Cc1ccc(F)cc1)C(=O)OC[C@@H](NC(=O)[C@H](CC=C)CC(=O)N(CCO)Cc1ccccc1)c1ccccc1`, the cytotoxicity call is “inactive”.

On to `C[C@@H]1CCCCO[C@H](CN(C)Cc2ccc(C(=O)O)cc2)[C@@H](C)CN([C@H](C)CO)C(=O)c2cc(NC(=O)Nc3ccccc3)ccc2O1`, for which the cytotoxicity call is “inactive”. To `Cc1noc(C)c1S(=O)(=O)Nc1ccc2c(c1)C(=O)N([C@H](C)CO)C[C@@H](C)[C@H](CN(C)C(=O)Nc1ccc(C(F)(F)F)cc1)OCCCC[C@@H](C)O2` belongs “active”; to `C[C@H]1CN([C@@H](C)CO)C(=O)Cc2cc(NC(=O)Nc3cccc4ccccc34)ccc2O[C@H]1CN(C)Cc1ccc(Oc2ccccc2)cc1`, “active”.

For `C[C@H](CO)N1C[C@H](C)[C@H](CN(C)C(=O)CN(C)C)Oc2cc(-c3ccc(C#N)cc3)ccc2S1(=O)=O`, the cytotoxicity call was “inactive”. Take `C[C@H]1CCCCO[C@H](CN(C)Cc2ccc(Cl)c(Cl)c2)[C@@H](C)CN([C@@H](C)CO)C(=O)c2cc(NC(=O)Nc3ccccc3)ccc2O1`: the cytotoxicity call was “inactive”. The entry for `CCCCCCO[C@H](C)c1c(c/2[nH]c1/C=C/1\N=C(/C=C/3\NC4=C(CC(=O)C4=C3C)C3=N/C(=C2)[C@@H](C)[C@@H]3CCC(=O)O)C(=C1C)CC)C` is “active”. The entry for `C=CC[C@@H](CC(=O)NCCO)C(=O)NC[C@H](OC(=O)[C@H](CC=C)CC(=O)OC(C)(C)C)c1ccccc1` is “inactive”; for `CC(=O)N1[C@H](CO)[C@@H](c2ccccc2)[C@@H]1CNC(=O)CN1CCOCC1` it is “inactive”; for `C[C@@H]1CN([C@H](C)CO)C(=O)Cc2cc(NC(=O)Nc3ccc(C(F)(F)F)cc3)ccc2O[C@@H]1CN(C)C(=O)NC1CCCCC1` it is “active”. To `O=C(NO)c1ccc(C(=O)N/N=C/c2cccc(B(O)O)c2)cc1` belongs “inactive”; to `COc1ccc(S(=O)(=O)N(C)C[C@@H]2OCCCC[C@@H](C)Oc3ccc(NC(=O)c4ccccc4)cc3C(=O)N([C@H](C)CO)C[C@@H]2C)cc1`, “inactive”; to `COc1ccc(NC(=O)N(C)C[C@H]2OCCCC[C@@H](C)Oc3ccc(NC(=O)Cc4ccccc4)cc3C(=O)N([C@H](C)CO)C[C@@H]2C)cc1`, “inactive”. Regarding `COc1ccc(S(=O)(=O)N(C)C[C@H]2Oc3ccc(NC(=O)C4CC4)cc3CC(=O)N([C@@H](C)CO)C[C@@H]2C)cc1`, the cytotoxicity call was “inactive”. To `C[C@@H]1CN([C@H](C)CO)C(=O)Cc2cc(NC(=O)Nc3cccc4ccccc34)ccc2O[C@H]1CN(C)Cc1ccc(Cl)c(Cl)c1` belongs “inactive”.

With `CN(Cc1ccc(/C=C/C(=O)Nc2ccc(-c3ccccc3)cc2N)cc1)CC12CC3CC(CC(C3)C1)C2`, the cytotoxicity call was “active”. To `O=C(O)Cc1ccc(CO)cc1` belongs “inactive”; to `CC(C)N1CC[C@H](CN(C)Cc2ccc(Oc3ccccc3)cc2)Oc2c(NC(=O)c3ccncc3)cccc2C1=O`, “inactive”.

As for `C[C@@H]1CCCCO[C@@H](CN(C)CC2CC2)[C@H](C)CN([C@H](C)CO)C(=O)c2cc(NC(=O)Nc3ccccc3)ccc2O1`, the cytotoxicity call was “inactive”. The entry for `COc1ccc(S(=O)(=O)Nc2ccc3c(c2)C(=O)N([C@H](C)CO)C[C@H](C)[C@H](CN(C)Cc2ccc(C(F)(F)F)cc2)OCCCC[C@H](C)O3)cc1` is “inactive”; for `O=C(O)c1ccccc1Nc1cccc(C(F)(F)F)c1` it is “inactive”; for `C=CCOC(=O)[C@@H]1[C@H]2C(=O)O[C@H](c3ccccc3)[C@H](c3ccccc3)N2[C@H](c2ccc(OCCOC(=O)[C@@H]3C[C@@H]4C(=O)NCC(=O)N4[C@@H]3c3cccc(OCCO)c3)cc2)[C@@]12C(=O)Nc1ccccc12` it is “inactive”. To `C=CC[C@@H](CC(=O)N(CCO)Cc1ccccc1)C(=O)N[C@@H](COC(=O)[C@H](CC=C)CC(=O)OC(C)(C)C)Cc1c[nH]c2ccccc12` belongs “inactive”; to `CC(C)NC(=O)Nc1ccc2c(c1)CC(=O)N([C@@H](C)CO)C[C@H](C)[C@@H](CN(C)S(=O)(=O)c1ccc(Cl)cc1)O2`, “inactive”; to `C[C@H]1CN([C@@H](C)CO)C(=O)c2cc(NS(=O)(=O)c3ccc(Cl)cc3)ccc2O[C@H]1CN(C)Cc1ccc(Oc2ccccc2)cc1`, “inactive”.

In the case of `C[C@H](CO)N1C[C@H](C)[C@H](CN(C)Cc2ccc(C(=O)O)cc2)Oc2ccc(NC(=O)Nc3ccc(C(F)(F)F)cc3)cc2C1=O`, the cytotoxicity call was “inactive”.

Take `O=C(C[C@H]1CC[C@@H]2[C@H](COC[C@H](O)CN2C(=O)Nc2ccc(Cl)c(Cl)c2)O1)NCc1ccc(Cl)c(Cl)c1`: the cytotoxicity call was “active”.

As for `C=CCOC(=O)[C@@H]1[C@H]2C(=O)O[C@H](c3ccccc3)[C@H](c3ccccc3)N2[C@H](c2ccc(OCCOC(=O)[C@H]3C[C@H]4C(=O)N[C@@H](CC(C)C)C(=O)N4[C@H]3c3ccc(O)cc3)cc2)[C@@]12C(=O)Nc1ccc(I)cc12`, the cytotoxicity call is “inactive”. As for `C[C@H]1CCCCO[C@@H](CN(C)S(=O)(=O)c2ccc(Cl)cc2)[C@@H](C)CN([C@@H](C)CO)C(=O)c2cc(NS(=O)(=O)c3ccccc3)ccc2O1`, the cytotoxicity call was “inactive”.

As for `C[C@H](CO)N1C[C@H](C)[C@@H](CN(C)S(C)(=O)=O)OCCCC[C@H](C)Oc2ccc(NC(=O)Nc3ccc(C(F)(F)F)cc3)cc2C1=O`, the cytotoxicity call was “inactive”. The entry for `Cc1ccc(S(=O)(=O)N(C)C[C@@H]2OCCCC[C@@H](C)Oc3ccc(NS(=O)(=O)c4ccc(Cl)cc4)cc3C(=O)N([C@@H](C)CO)C[C@@H]2C)cc1` is “inactive”. The entry for `C[C@H]1CN([C@@H](C)CO)C(=O)c2cc(NC(=O)Nc3cccc4ccccc34)ccc2O[C@@H]1CN(C)Cc1ccccc1` is “inactive”; for `N=C(N)SC=CC(=O)O` it is “inactive”. To `C[C@@H]1CCCCO[C@H](CN(C)C(=O)Nc2cccc3ccccc23)[C@@H](C)CN([C@@H](C)CO)C(=O)c2cc(NS(=O)(=O)c3ccccc3)ccc2O1` belongs “inactive”.

On to `Cn1cnc(S(=O)(=O)N[C@@H]2C=C[C@@H](CC(=O)Nc3ccccc3)O[C@@H]2CO)c1`, for which the cytotoxicity call was “inactive”.

On to `COc1ccc(S(=O)(=O)Nc2cccc3c2O[C@H](CN(C)Cc2ccc(-c4ccccc4)cc2)[C@H](C)CN([C@@H](C)CO)C3=O)cc1`, for which the cytotoxicity call is “inactive”. Regarding `CCc1nc(C(N)=O)c(Nc2ccc(N3CCC(N4CCN(C)CC4)CC3)c(OC)c2)nc1NC1CCOCC1`, the cytotoxicity call was “active”. In the case of `N#Cc1ccc[nH]c1=O`, the cytotoxicity call was “inactive”. The entry for `O=C(C[C@@H]1CC=CCC[C@@H](Cc2ccc(F)cc2)C(=O)OC[C@H](Cc2c[nH]c3ccccc23)NC1=O)N[C@H](CO)Cc1ccccc1` is “active”; for `COc1ccc2c3c([nH]c2c1)[C@H](CO)N(Cc1ccc(cc1)Cl)C[C@]13CCN(CC1)Cc1ccccc1` it is “active”; for `C[C@@H]1CN([C@@H](C)CO)S(=O)(=O)c2ccc(C3=CCCC3)cc2O[C@@H]1CN(C)C(=O)c1cnccn1` it is “inactive”. With `C[C@@H](Oc1ccccc1)c1ccn[nH]1`, the cytotoxicity call was “inactive”. The entry for `C[C@@H]1CN([C@@H](C)CO)C(=O)c2cccc(NC(=O)Nc3ccccc3)c2O[C@H]1CN(C)S(C)(=O)=O` is “inactive”. To `COCCNC(=O)C[C@H]1CC[C@@H]2[C@H](COC[C@H](O)CN2C(=O)Nc2ccccc2OC)O1` belongs “active”; to `COc1ccc2c3c([nH]c2c1)[C@@H](CO)N(C[C@]13CCN(CC1)CC1CCCCC1)C(=O)Nc1cccc(c1)F`, “active”. The entry for `COc1ccc(-c2csc(C(C#N)=C3CCCCC3)n2)cc1` is “inactive”; for `Cn1cccc1CNCCCN1CCOCC1` it is “inactive”; for `Cc1noc(C)c1S(=O)(=O)Nc1ccc2c(c1)C(=O)N([C@H](C)CO)C[C@@H](C)[C@@H](CN(C)S(=O)(=O)c1ccccc1)O2` it is “inactive”. Consider `Cc1noc(C)c1NC(=O)N(C)C[C@H]1OCCCC[C@H](C)Oc2ccc(NC(=O)CCC(F)(F)F)cc2C(=O)N([C@H](C)CO)C[C@@H]1C`, for which the cytotoxicity call was “inactive”. The entry for `C[C@H](CO)N1C[C@H](C)[C@@H](CN(C)C(=O)Nc2ccc3c(c2)OCO3)OCCCC[C@H](C)Oc2ccc(NC(=O)NC3CCCCC3)cc2C1=O` is “inactive”. In the case of `C[C@H](CO)N1C[C@H](C)[C@H](CN(C)C(=O)c2ccccc2)OCCCC[C@H](C)Oc2ccc(NS(=O)(=O)c3cccs3)cc2C1=O`, the cytotoxicity call is “inactive”. The entry for `Cc1ccc(S(=O)(=O)Nc2ccc3c(c2)C(=O)N([C@H](C)CO)C[C@@H](C)[C@H](CN(C)Cc2ccc(Oc4ccccc4)cc2)O3)cc1` is “active”; for `O=C(C[C@@H]1CC=CC[C@H](NC(=O)OCC2c3ccccc3-c3ccccc32)C(=O)O[C@H](c2ccccc2)CNC1=O)N[C@H](CO)Cc1ccccc1` it is “inactive”; for `CN1C(=O)c2cc(NC(=O)C3CCC3)ccc2OC[C@H]2O[C@H](CC(=O)NCCc3ccncc3)CC[C@@H]21` it is “inactive”. On to `O=C(C[C@@H]1CC[C@@H](NS(=O)(=O)c2ccccc2)[C@@H](CO)O1)NCc1ccncn1`, for which the cytotoxicity call was “inactive”. To `C[C@H]1CN([C@@H](C)CO)S(=O)(=O)c2ccc(C#Cc3ccc(F)cc3)cc2O[C@@H]1CN(C)S(=O)(=O)c1ccc(F)cc1` belongs “inactive”. The entry for `C[C@H](CO)N1C[C@H](C)[C@H](CN(C)S(=O)(=O)c2ccc(F)cc2)Oc2cc(C#Cc3ccncc3)ccc2S1(=O)=O` is “active”; for `Cc1ccc(S(=O)(=O)N(C)C[C@@H]2OCCCC[C@@H](C)Oc3ccc(NC(=O)Nc4ccccc4)cc3C(=O)N([C@H](C)CO)C[C@H]2C)cc1` it is “inactive”; for `C[C@@H]1CCCCO[C@H](CN(C)Cc2ccc(Cl)c(Cl)c2)[C@@H](C)CN([C@@H](C)CO)C(=O)c2cc(NS(C)(=O)=O)ccc2O1` it is “inactive”. The entry for `C[C@H]1CN([C@@H](C)CO)C(=O)c2cccc(NS(=O)(=O)c3cn(C)cn3)c2O[C@H]1CN(C)C(=O)Nc1ccc(F)cc1` is “inactive”; for `CC(C)NC(=O)Nc1ccc2c(c1)CC(=O)N([C@@H](C)CO)C[C@H](C)[C@H](CN(C)S(=O)(=O)c1ccc(F)cc1)O2` it is “inactive”. For `C[C@H]1CCCCO[C@@H](CN(C)Cc2ccc(C(F)(F)F)cc2)[C@@H](C)CN([C@@H](C)CO)C(=O)c2cc(NC(=O)Nc3ccc4c(c3)OCO4)ccc2O1`, the cytotoxicity call was “inactive”. To `C[C@H](CO)N1C[C@H](C)[C@@H](CN(C)S(=O)(=O)c2ccc(F)cc2)Oc2ccc(NC(=O)Nc3ccc(C(F)(F)F)cc3)cc2C1=O` belongs “inactive”; to `Cc1noc(C)c1S(=O)(=O)Nc1ccc2c(c1)C(=O)N([C@@H](C)CO)C[C@@H](C)[C@@H](CN(C)C(=O)Nc1ccc(C(F)(F)F)cc1)OCCCC[C@@H](C)O2`, “inactive”. The entry for `O=C(/C=C/c1ccccc1)c1ccc(O[C@@H]2O[C@H](CO)[C@@H](O)[C@H](O)[C@H]2O)cc1O` is “inactive”; for `CN(C)CCC=C1c2ccccc2CCc2ccccc21.Cl` it is “active”.
